Laboratory results reported in the supplement of paper PMC10338343.
± gives the standard deviation. In all, about 5,500 sequences were measured (“pre-steady-state target cleavage rate”: median about 0.1, highest 2% from about 0.64 on). Only a selection was taken, and the highest values are over-represented in it overall.

What follows are sequences tested on MIWI (PIWIL1) piRISC loaded with piRNA #2 (30 nt) (assay: pre-steady-state target cleavage rate (min^-1); MIWI and MILI are mouse PIWI proteins and EfPiwi is from a freshwater sponge; tags in brackets are library labels; higher = faster piRNA-guided slicing of the target). Details: guide: piRNA #2 5'p-UUAGGUAACCCAGUAGAUCCAGAGGAAUUC; auxiliary factor: 500 nM mouse GTSF1.
How it was run: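 The pre-steady-state cleavage rate was calculated from a burst-and-steady-state fit. Data came from Cleave-'n-Seq, in which […] transcribed, DNA-blocked target RNA library was mixed with 1 nM active affinity-purified piRISC carrying one synthetic guide, with or without 500 nM GTSF1 partner protein, in HEPES–potassium acetate buffer at 33 °C for 0–8 or 0–960 min. Uncleaved targets were sequenced and normalised to depth and to weakly complementary targets, three trials were pooled, and k3 was capped at 0.0001 min^-1.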

First: CUUAACCUCUGGAUAUACUGGGUUACCUAA
Second: CAAUUCCUCUGGAUCUACUGGGUAACCUAA
The “pre-steady-state target cleavage rate” value of the first is higher: 0.552 ± 0.042 for the first, 0.263 ± 0.049 for the second.

Compared with CUUAACCUCUGGAUCUACUGGGUAUGCUAA, CAAAAGCUCUGGAUCUACUGGGUUACCUAA is higher in “pre-steady-state target cleavage rate” value: 0.0233 ± 0.0061 for the first, 0.105 ± 0.025 for the second.

CUUAAGGAGUGGGAUCUACUGGGUUACCUAA and CAAUUCCUCUGGAUCUACUGGUGUUACCUAA are within error of each other in “pre-steady-state target cleavage rate” value: 0.0146 ± 0.0073 for the first, 0.0066 ± 0.0037 for the second.

Going from CAAUUCCUCUGGAUCUACUGUGUUACCUAA to CAAUUCCUCUGGAUCUACUGGUUACCUAA, the “pre-steady-state target cleavage rate” value falls from 0.751 ± 0.075 to 0.19 ± 0.046.

GAAUUCCUCUGGAUCUACUGUGGUUACCUAA and CUAUUCCUCUGGAUCUACUGGUGUUACCUAA are within error of each other in “pre-steady-state target cleavage rate” value: 0.00388 ± 0.0038 for the first, 0.00505 ± 0.0032 for the second.

CUUUUCCUCUGGAUCUACUGGUGUUACCUAA and GAAUUCCUCUGGAUCUACUGGUGUUACCUAA are within error of each other in “pre-steady-state target cleavage rate” value: 0.00402 ± 0.0035 for the first, 0.0068 ± 0.0031 for the second.

First: CUUUUCCUCUGGAUCUACUGUGUUACCUAA
Second: CUAUUCCUCUGGAUCUACUGGGUUACCUAA [g2:g28:cont:t1A]
The “pre-steady-state target cleavage rate” value of the first is higher: 0.751 ± 0.048 for the first, 0.388 ± 0.062 for the second.

Going from CUUUUUCCUCUGGAUCUACUGGGUUACCUAA to CUAUUCCUCUGGAUCUACUGUGUUACCUAA, the “pre-steady-state target cleavage rate” value rises from 0.308 ± 0.046 to 0.696 ± 0.073.

Going from GAAUUCCUCUGGAUCUACUGUGUUACCUAA to CAAUUGCUCUGGAUCUACUGGGUUACGUAA, the “pre-steady-state target cleavage rate” value falls from 0.673 ± 0.06 to 0.536 ± 0.067.

First: CUUAAGGUGACGAUCUACUGGGUUACCUAA
Second: CUUAAGGACAGGAUCUACUGCGUUACCUAA
The “pre-steady-state target cleavage rate” value of the first is lower: 0.0052 ± 0.0036 for the first, 0.0331 ± 0.017 for the second.

Going from CUUAACGUCUCGAUCUACUGGGUUACCUAA to CUUAAGGAGUAGAUCUACUGGGUUACCUAA, the “pre-steady-state target cleavage rate” value falls from 0.357 ± 0.041 to 0.00567 ± 0.0048.

CAAUUCCUCUGGUUCUACUGGGAUACCUAA and CUUAACCUGUGGAACUACUGGGUUACCUAA are within error of each other in “pre-steady-state target cleavage rate” value: 0.145 ± 0.038 for the first, 0.177 ± 0.048 for the second.

Going from CUUAAGGAGACCUUCUACUGGGUUACGUAA to CUUUUCCGUCUGGAUCUACUGGGUUACCUAA, the “pre-steady-state target cleavage rate” value rises from 0.00451 ± 0.0027 to 0.385 ± 0.039.

Going from CUUAUCCUCUGGAUCUACUGUGUUACCUAA to CUUAACCUCUGGAUCUACUGUGUUACCUAA, the “pre-steady-state target cleavage rate” value falls from 0.722 ± 0.074 to 0.597 ± 0.045.

CUUAUCCUCUGGAUCUACUGGUUACCUAA and CUUAAGCUCUGGAUCUACUGGGUUACCUCAA are within error of each other in “pre-steady-state target cleavage rate” value: 0.0947 ± 0.024 for the first, 0.0988 ± 0.015 for the second.

CAUUUCCACUGGAUCUACUGGGUUACCUAA and CAAUUCCUCUGGAUCUACUGGGUUACCAAA are within error of each other in “pre-steady-state target cleavage rate” value: 0.478 ± 0.058 for the first, 0.509 ± 0.068 for the second.

CUAUUCCUCUGGAUCUACUGGGUUACCAAA and GAAUUCCUCUCGAUCUACUGGGUUACCAAA are within error of each other in “pre-steady-state target cleavage rate” value: 0.477 ± 0.061 for the first, 0.564 ± 0.067 for the second.

CUUAUCCUCUCGAUCUACUGGGUUACCAAA and CUUUUCCUCUCGAUCUACUGGGUUACCUUA are within error of each other in “pre-steady-state target cleavage rate” value: 0.542 ± 0.041 for the first, 0.539 ± 0.05 for the second.

Compared with CAAUUCCUCUCGAUCUACUGGGUUACCAAA, CUUUUCCUCUGGAUCUACUGGGUUACCAAA is lower in “pre-steady-state target cleavage rate” value: 0.904 ± 0.073 for the first, 0.477 ± 0.052 for the second.

CUAUUCCUCUCGAUCUACUGGGUUACCAAA and CUUUUCCUCUCGAUCUACUGGGUUACCAAA are within error of each other in “pre-steady-state target cleavage rate” value: 0.711 ± 0.047 for the first, 0.64 ± 0.048 for the second.
